# Results from PubChem BioAssay.
# Calls of active or inactive are those of the source.
# Legend:
# [1] = tested on: Plasmodium falciparum Sir2 (PF13_0152, Sir2A); experiment: pfSir2 binders on small-molecule microarrays, primary screen, biochemical, small-molecule microarray, 635 nm fluorescence (AID 1098); conditions: small-molecule microarray binding, fluorescence 635 nm; higher = more signal;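 further: score merges spot fluorescence intensity with its signal-to-noise ratio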
# [2] = small-molecule microarray binders of probe aDKK1, primary screen, biochemical, biotinylated probe, 635/667 nm fluorescence (AID 1099); conditions: higher = more signal;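 further: score merges 667nm spot fluorescence with signal to noise across triplicate slides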
# [3] = small-molecule microarray binders of probe aCHRDL2, primary screen, biochemical, biotinylated probe, 635/667 nm fluorescence (AID 1100); conditions: higher = more signal
# [4] = splicing luciferase reporter signal modulators, primary screen, spliceosome inhibition project, cell-based, HEK293, splice +/- reporter (AID 1101); conditions: luminescence, 24 h, higher = more signal, called active from +8 up or from −8 down;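 further: HEK293 cells carrying a splicing-competent luciferase reporter gene; test concentration not given here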
# [5] = biological target: Fibroblast growth factor 10 (Homo sapiens) (UniProt O15520); experiment: FGF10 binders on small-molecule microarrays, primary screen, biochemical, small-molecule microarray, 635 nm fluorescence (AID 1102); conditions: FGF10 binding, fluorescence 635 nm, higher = more signal
# [6] = tested on: glycogen synthase kinase-3 (GSK3A per assay name; protocol says GSK3B); experiment: GSK3 binders on small-molecule microarrays, primary screen, biochemical, small-molecule microarray, 635 nm fluorescence, GSK3A (AID 1103); conditions: small-molecule microarray binding, fluorescence 635 nm; higher = more signal; further: the record names both GSK3A and GSK3B
# [7] = biological target: Epidermal growth factor receptor (Homo sapiens) (UniProt P00533); experiment: EGFR binders on small-molecule microarrays, primary screen, biochemical, small-molecule microarray, 635 nm fluorescence (AID 1104); conditions: EGFR binding, higher = more signal;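 further: score merges 667 nm emission intensity with spot signal to noise over triplicate slides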
# [8] = biological target: Follistatin-related protein 3 (Homo sapiens) (UniProt O95633); experiment: FSTL3 binders on small-molecule microarrays, primary screen, biochemical, small-molecule microarray, 635 nm fluorescence (AID 1105); conditions: FSTL3 binding, higher = more signal;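 further: score merges emission near 667 nm and signal to noise per printed spot across three slides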
# [9] = biological target: Dickkopf-related protein 1 (Homo sapiens) (UniProt O94907); experiment: DKK1 binders on small-molecule microarrays, primary screen, biochemical, small-molecule microarray, 635 nm fluorescence scan (AID 1106); conditions: DKK1 binding, higher = more signal;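 further: score merges emission near 667 nm with signal to noise over three replicate slides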
# [10] = tested on: Inhibin beta A chain (activin A); experiment: INHBA (activin A) binders on microarrays, primary screen, biochemical, small-molecule microarray, 635 nm fluorescence scan (AID 1107); conditions: small-molecule microarray binding, higher = more signal;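 further: mouse activin A protein probed at 4.33 µg/mL on printed slides; score merges bound-protein fluorescence near 667 nm with spot signal-to-noise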
# [11] = tested on: Human papillomavirus type 1a protein E7 (residues 44-93); experiment: HPV1a E7 fragment binders on microarrays, primary screen, biochemical, small-molecule microarray, residues 44-93, 635 nm fluorescence (AID 1108); conditions: small-molecule microarray binding, fluorescence 635 nm; higher = more signal;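 further: E7 fragment applied at 1 µg/mL in TBST for 1 h at 4 C; score combines spot fluorescence with its signal to noise ratio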
# [12] = modulators of HCV replicon luciferase signal, primary screen, HCV replication inhibitor project, Huh7 cells, luciferase reporter (AID 1109); conditions: 48 h, higher = more signal;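 further: huh7 hepatoma cells harbouring a luciferase neomycin HCV replicon reporter; luciferase luminescence as measure of HCV replicon replication; test concentration not given here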
# [13] = biological target: Left-right determination factor 2 (Homo sapiens) (UniProt O00292); experiment: LEFTY2 binders on small-molecule microarrays, primary screen, biochemical, small-molecule microarray, 635 nm fluorescence scan (AID 1110); conditions: LEFTY2 binding, higher = more signal
# [14] = biological target: Calmodulin-1 (Homo sapiens) (UniProt P0DP23); experiment: CALM1 binders on microarrays, EGTA buffer, profiling panel, biochemical, small-molecule microarray, Cy5-labelled CALM1 (AID 1111); conditions: Cy5-CALM1 binding fluorescence, higher = more signal;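 further: labelled calmodulin applied in Tris saline Tween buffer holding calcium plus EGTA and DTT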
# [15] = biological target: Calmodulin-1 (Homo sapiens) (UniProt P0DP23); experiment: calcium-bound CALM1 binders on microarrays, profiling panel, artefact control for SMM control-protein annotation, biochemical, small-molecule microarray, Cy5-labelled CALM1, plus calcium (AID 1112); conditions: Cy5-CALM1 binding fluorescence, higher = more signal;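 further: score merges spot fluorescence with signal to noise from triplicate slides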
# [16] = small-molecule microarray binders of probe aWnt5a, primary screen, biochemical, biotinylated probe, 635/667 nm fluorescence (AID 1113); conditions: higher = more signal;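 further: score merges 667 nm fluorescence intensity with signal-to-noise per printed feature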
# [17] = small-molecule microarray binders of probe aShh, primary screen, biochemical, biotinylated probe, 635/667 nm fluorescence (AID 1114); conditions: higher = more signal;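 further: probe is biotin-labelled aShh protein from a stem cell growth factor screen; measures binding of labelled protein to compounds printed on the slide; score merges feature fluorescence at 667 nm with signal-to-noise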
# [18] = small-molecule microarray binders of probe aNog, primary screen, biochemical, biotinylated probe, 635/667 nm fluorescence (AID 1115); conditions: higher = more signal;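 further: probe is biotinylated aNog protein used at 0.15 µg/mL for 1 h at 4 C; z-score combines 667 nm fluorescence of each spot with its signal to noise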
# [19] = biological target: Torsin-1A-interacting protein 1 (Homo sapiens) (UniProt Q5JTV8); experiment: LAP1 binders from COS7 cell lysate, primary screen, small-molecule microarray, 635/667 nm fluorescence (AID 1116); conditions: COS7-hLAP1 lysate binding, 635 nm fluorescence, higher = more signal
# [20] = biological target: Alpha-bungarotoxin (Bungarus multicinctus) (UniProt P60615); experiment: alpha-bungarotoxin binders on microarray, profiling panel, artefact control for SMM control protein annotation, biochemical, small-molecule microarray, Alexa647 label, 635/667 nm fluorescence (AID 1117); conditions: alpha-BTX-A647 binding fluorescence, higher = more signal
# Chain of Alpha-bungarotoxin (Bungarus multicinctus) (P60615 whole entry, looked up): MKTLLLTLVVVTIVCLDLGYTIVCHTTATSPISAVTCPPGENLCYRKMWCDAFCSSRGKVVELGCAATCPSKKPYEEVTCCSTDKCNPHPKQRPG
# Chain of Epidermal growth factor receptor (Homo sapiens) (P00533 whole entry, looked up): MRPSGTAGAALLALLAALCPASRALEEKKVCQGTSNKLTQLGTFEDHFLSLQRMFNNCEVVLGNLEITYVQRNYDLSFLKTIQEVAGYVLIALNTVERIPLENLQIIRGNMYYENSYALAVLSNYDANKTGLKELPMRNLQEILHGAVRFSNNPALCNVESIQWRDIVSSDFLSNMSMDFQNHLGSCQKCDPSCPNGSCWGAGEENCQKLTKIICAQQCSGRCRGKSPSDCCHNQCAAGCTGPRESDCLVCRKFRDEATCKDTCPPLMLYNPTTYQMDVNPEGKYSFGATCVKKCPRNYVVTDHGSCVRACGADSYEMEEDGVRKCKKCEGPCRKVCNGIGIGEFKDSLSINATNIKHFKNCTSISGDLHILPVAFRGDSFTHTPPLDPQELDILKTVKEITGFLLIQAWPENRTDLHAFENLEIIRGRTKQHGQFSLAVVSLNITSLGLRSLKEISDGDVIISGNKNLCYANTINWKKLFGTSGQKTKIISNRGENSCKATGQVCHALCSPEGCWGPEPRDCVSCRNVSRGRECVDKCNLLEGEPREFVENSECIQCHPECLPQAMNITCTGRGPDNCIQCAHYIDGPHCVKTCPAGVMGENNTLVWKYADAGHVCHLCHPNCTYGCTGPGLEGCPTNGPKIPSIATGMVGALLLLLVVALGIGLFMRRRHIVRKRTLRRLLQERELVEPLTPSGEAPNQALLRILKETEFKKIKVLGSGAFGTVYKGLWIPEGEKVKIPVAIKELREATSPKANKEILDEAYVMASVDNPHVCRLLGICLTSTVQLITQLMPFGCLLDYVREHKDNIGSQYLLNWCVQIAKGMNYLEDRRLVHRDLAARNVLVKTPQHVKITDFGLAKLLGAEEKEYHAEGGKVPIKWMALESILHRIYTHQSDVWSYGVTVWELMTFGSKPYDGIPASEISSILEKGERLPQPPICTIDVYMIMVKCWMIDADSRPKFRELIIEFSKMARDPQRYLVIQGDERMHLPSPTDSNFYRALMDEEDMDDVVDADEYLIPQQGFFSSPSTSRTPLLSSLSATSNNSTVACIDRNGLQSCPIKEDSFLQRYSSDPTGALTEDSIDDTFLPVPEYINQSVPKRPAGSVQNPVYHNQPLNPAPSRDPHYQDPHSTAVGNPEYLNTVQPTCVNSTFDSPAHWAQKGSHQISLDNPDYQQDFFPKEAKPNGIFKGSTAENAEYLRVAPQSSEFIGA
# Chain of Torsin-1A-interacting protein 1 (Homo sapiens) (Q5JTV8 whole entry, looked up): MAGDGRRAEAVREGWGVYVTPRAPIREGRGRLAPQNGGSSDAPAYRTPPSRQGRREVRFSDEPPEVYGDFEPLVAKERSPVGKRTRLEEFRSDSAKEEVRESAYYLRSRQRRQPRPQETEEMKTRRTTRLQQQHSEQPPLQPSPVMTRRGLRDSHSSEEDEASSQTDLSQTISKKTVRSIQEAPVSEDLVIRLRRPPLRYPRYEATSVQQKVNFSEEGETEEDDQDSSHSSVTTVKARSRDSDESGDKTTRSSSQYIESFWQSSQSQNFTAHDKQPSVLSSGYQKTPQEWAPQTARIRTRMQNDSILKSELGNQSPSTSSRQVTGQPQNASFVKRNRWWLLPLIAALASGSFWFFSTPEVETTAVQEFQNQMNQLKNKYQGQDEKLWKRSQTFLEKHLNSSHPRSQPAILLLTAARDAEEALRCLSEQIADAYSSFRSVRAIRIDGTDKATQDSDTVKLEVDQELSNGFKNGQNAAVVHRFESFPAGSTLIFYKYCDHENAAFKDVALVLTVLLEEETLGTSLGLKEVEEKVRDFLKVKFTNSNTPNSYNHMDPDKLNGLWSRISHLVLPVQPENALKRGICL
# Chain of Dickkopf-related protein 1 (Homo sapiens) (O94907 whole entry, looked up): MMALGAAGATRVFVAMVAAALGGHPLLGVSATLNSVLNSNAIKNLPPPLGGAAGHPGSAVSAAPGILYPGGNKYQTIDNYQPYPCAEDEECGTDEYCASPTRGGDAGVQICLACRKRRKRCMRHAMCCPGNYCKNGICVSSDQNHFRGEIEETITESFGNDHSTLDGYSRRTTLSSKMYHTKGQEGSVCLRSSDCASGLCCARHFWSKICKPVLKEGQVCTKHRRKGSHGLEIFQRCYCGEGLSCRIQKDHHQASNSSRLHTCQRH
# Chain of Left-right determination factor 2 (Homo sapiens) (O00292 whole entry, looked up): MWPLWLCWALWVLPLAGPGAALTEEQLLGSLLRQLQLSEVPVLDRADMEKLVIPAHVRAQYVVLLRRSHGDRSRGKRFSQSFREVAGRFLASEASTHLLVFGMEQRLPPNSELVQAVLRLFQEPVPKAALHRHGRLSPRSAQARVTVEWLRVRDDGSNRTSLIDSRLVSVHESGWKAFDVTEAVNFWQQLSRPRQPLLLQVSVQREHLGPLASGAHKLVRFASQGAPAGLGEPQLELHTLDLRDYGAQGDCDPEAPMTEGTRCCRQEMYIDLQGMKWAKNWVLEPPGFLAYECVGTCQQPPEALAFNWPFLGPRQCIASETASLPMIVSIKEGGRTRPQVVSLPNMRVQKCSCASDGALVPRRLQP
# Chain of Fibroblast growth factor 10 (Homo sapiens) (O15520 whole entry, looked up): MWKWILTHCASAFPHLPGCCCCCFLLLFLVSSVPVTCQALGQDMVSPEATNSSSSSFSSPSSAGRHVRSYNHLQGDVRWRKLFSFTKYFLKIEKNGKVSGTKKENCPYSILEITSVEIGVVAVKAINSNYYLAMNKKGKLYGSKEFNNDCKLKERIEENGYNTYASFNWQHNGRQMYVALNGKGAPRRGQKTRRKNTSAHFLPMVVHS
# Chain of Follistatin-related protein 3 (Homo sapiens) (O95633 whole entry, looked up): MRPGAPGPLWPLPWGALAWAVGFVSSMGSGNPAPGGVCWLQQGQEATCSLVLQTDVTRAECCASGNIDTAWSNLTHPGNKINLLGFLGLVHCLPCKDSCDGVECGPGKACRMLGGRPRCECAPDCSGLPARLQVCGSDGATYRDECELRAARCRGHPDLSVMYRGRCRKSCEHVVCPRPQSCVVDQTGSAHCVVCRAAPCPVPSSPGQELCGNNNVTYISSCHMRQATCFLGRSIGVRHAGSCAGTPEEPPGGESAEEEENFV
Structure (SMILES),composite z-score [1],composite z-score [2],composite z-score [3],z-score [4],composite z-score [5],composite z-score [6],composite z-score [7],composite z-score [8],composite z-score [9],composite z-score [10],composite z-score [11],z-score [12],composite z-score [13],composite z-score [14],composite z-score [15],composite z-score [16],composite z-score [17],composite z-score [18],composite z-score [19],composite z-score [20]
C=C(/C(=C/C[C@H](OC(=O)c1ccncc1)c1ccccc1OCCO)c1cc(C(=O)OC)ccc1OC)C(C)C,0.748,-0.0168,0.253,-0.361 (inactive),1.54,0.33,-0.105,1.1,0.599,1.25,1.03,-2.96,0.255,-0.23,-0.587,0.132,0.0639,-0.194,0.0538,1.42
CN(C)CCCNC(=O)[C@@]1(Cc2ccccc2I)c2ccccc2C(=O)N(Cc2ccccc2)[C@H]1c1ccc(CO)cc1,1.54,1.04,-0.726,0.652 (inactive),1.37,1.33,0.17,0.617,0.707,0.0573,1.41,-3.36,0.189,-0.489,-0.636,0.22,-0.32,0.84,1.21,0.542
O=C1NC(=O)C2C1C=CC(C(O)c1cccc(O)c1)N2Nc1ccc(Cl)cc1Cl (stereo not given),-0.195,0.454,0.815,1.16 (inactive),0.0046,-0.607,-0.531,-0.358,-0.555,0.519,-0.429,-0.591,-0.715,0.741,0.675,-0.104,-0.212,-0.237,-0.369,0.369
O=c1cccc(-c2ccccc2C(F)(F)F)o1,-0.722,1.15,0.567,0.756 (inactive),-0.382,-0.363,-0.955,-0.722,-0.469,1.11,-0.438,-0.445,-0.747,-0.294,0.243,0.421,0.417,1.08,-0.211,-0.678
C=CCNC(=O)[C@H]1[C@@H]2C(=O)O[C@@H](c3ccccc3)[C@@H](c3ccccc3)N2[C@@H](c2ccc(O)cc2)[C@]12C(=O)Nc1ccc(C#CC3=CCCCC3)cc12,1.14,0.593,0.662,0.622 (inactive),0.703,1.13,0.859,0.696,0.909,1.31,1.32,-1.83,0.71,0.887,0.571,0.163,0.951,0.587,1.11,0.491
COc1ccc(C#Cc2ccc3c(c2)[C@]2(C(=O)N3)[C@H](c3ccc(OCCO)cc3)N3[C@H](c4ccccc4)[C@H](c4ccccc4)OC(=O)[C@H]3[C@@H]2C(=O)O)cc1,0.955,0.606,0.176,-1.35 (inactive),1.42,1.22,0.398,1.44,0.183,0.751,1.46,-1.3,0.362,-0.17,-0.893,-0.0028,-0.0999,1.81,0.523,0.485
COC(=O)[C@@]1(CCS(=O)(=O)c2ccccc2)N=C(c2ccc(OCCCO)cc2)O[C@H]1c1ccccc1N=[N+]=[N-],1.52,0.336,0.475,0.177 (inactive),0.419,1.29,0.491,0.969,0.425,0.865,1.38,-1.83,0.406,1.29,0.383,-0.0455,-0.0904,0.424,0.861,2.23
COCCOC(=O)N1C(=O)[C@@]2(c3cc(C#CCCO)ccc31)[C@H](C(=O)N1CCc3cc(OC)c(OC)cc3C1)[C@H]1C(=O)O[C@H](c3ccccc3)[C@H](c3ccccc3)N1[C@@H]2c1ccccc1OCCO,1.64,-0.232,0.0036,-0.961 (inactive),1.42,1.29,0.861,1.32,0.35,0.748,1.4,-1.75,0.473,1.43,0.013,0.186,-0.0146,0.596,0.325,0.477
COC(=O)C1(CC(C)C)C=C2C(=C(C(C)C)C(=O)C2C)CN1 (stereo not given),-0.573,0.834,0.937,1.97 (inactive),-0.296,-2,-0.961,-0.771,-0.871,1.34,-0.57,-0.193,-0.975,0.228,1.07,-0.0403,0.171,0.595,0.187,-0.77
Cc1ccc(F)cc1S(=O)(=O)N[C@@H]1CCN(Cc2ccc3[nH]ccc3c2)C1,0.114,-0.177,-0.124,0.309 (inactive),0.482,0.139,0.651,1.08,0.574,0.689,0.935,-4.03,0.292,-0.46,-0.754,-0.12,-0.0709,-0.295,0.144,0.431
COc1ccc(NN2C(C(O)c3ccc(OC)cc3)C=CC3C(=O)N(C4CCCCC4)C(=O)C32)cc1 (stereo not given),0.797,0.702,0.501,-0.316 (inactive),0.608,1.14,0.556,1.04,-0.101,1.2,1.2,-1.02,0.318,0.566,-0.366,0.0357,0.191,0.571,0.53,1.08
